Compound activity deposited in PubChem by National Center for Advancing Translational Sciences (NCATS).
D2 ag-1 – agonists of human D2 dopamine receptor; activation, % at 2 µM; 0.53% of 340,000 active; HEK293 T-REx D2 cells, calcium flux agonist mode; P14416;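 active = activation over 3 SD above normal in the single-dose calcium agonist read, cut at about 30% in these data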; also: 0% is about no effect
Target sequence (P14416 whole entry, looked up): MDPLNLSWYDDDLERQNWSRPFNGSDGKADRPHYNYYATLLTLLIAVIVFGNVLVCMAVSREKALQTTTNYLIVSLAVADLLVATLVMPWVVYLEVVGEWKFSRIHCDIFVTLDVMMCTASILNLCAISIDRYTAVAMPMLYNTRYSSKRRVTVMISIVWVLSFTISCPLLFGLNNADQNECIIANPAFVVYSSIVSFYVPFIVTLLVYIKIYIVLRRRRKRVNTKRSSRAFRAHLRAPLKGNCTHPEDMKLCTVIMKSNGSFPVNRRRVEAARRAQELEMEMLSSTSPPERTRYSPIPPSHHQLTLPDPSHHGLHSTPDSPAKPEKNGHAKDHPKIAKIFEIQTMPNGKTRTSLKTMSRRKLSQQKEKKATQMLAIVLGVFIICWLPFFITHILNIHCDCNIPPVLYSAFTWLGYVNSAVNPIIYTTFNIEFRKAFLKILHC
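Tetracycline-induced HEK293 T-REx cells with force-coupled D2 receptor, plated overnight at 30 C, loaded with no-wash calcium dye. After a 10 s baseline, compound was pin-added and calcium flux read kinetically for 180 s; calcium rises flagged agonists.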
D2 ag-2 – agonists of human D2 dopamine receptor (beta-arrestin) | DiscoveRx PathHunter D2 beta-arrestin, luminescence, 90 min; 100% = 57 uM dopamine signal | 0.084% of 360,000 active | activation, % (concentration not given with the values) | P14416; in the data active = activation above about 40%
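Agonist mode: compounds alone added to overnight-plated D2 PathHunter cells for 90 min at 37 C, with 57 uM final dopamine (EC100) defining full response. Beta-arrestin recruitment detected by chemiluminescent reagent, read after 1 h at ambient temperature.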
D2 PAM-1 – D2 dopamine receptor (human) potentiation | P14416 | HEK293 T-REx D2, calcium flux, EC20 dopamine potentiation | potentiation, % at 10 µM | 0.34% of 340,000 active | AID 485347;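 active = potentiation over 3 SD above the plate norm, cut at about 30% in these data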; also: 0% is about no effect
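Primary screen. Calcium kinetics in induced HEK293 T-REx D2 cells: compound pre-addition 180 s, EC20 dopamine, 180 s more.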
D2 antagonist – antagonizes the human D2 dopamine receptor; P14416; HEK293 TREx D2 cells, calcium flux, dopamine EC80; inhibition, % at 10 µM; 2% of 340,000 active; in the data active = inhibition above about 30%; inactive = below that, where a call was filed; also: 0% is about no effect
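Calcium flux kinetic readout in an inducible HEK293 TREx D2 line plated overnight at 30 C. After 180 s compound exposure, an EC80 dopamine challenge follows with another 180 s kinetic read to detect antagonism.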
D2 PAM-2 – potentiates the human D2 dopamine receptor allosterically. DiscoveRx D2 beta-arrestin cells, luminescence, 90 min; 100% = 57 uM dopamine signal. 0.23% of 360,000 active. P14416. potentiation, % (test concentration not listed); in the data active = potentiation above about 50%
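D2 cells co-treated with compound plus 50 nM dopamine (EC20) for 90 min at 37 deg C to detect potentiation. Beta-arrestin recruitment was read as enzyme-fragment luminescence after 1 h at ambient temperature. Full response was set by 57 uM dopamine.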
Starred values were filed as active, the others as inactive; ? = inconclusive; . = no result given. Most compounds without a hit are left out; they make up all but 2.4% or so of the library.

SMILES	D2 ag-1	D2 ag-2	D2 PAM-1	D2 antagonist	D2 PAM-2
O=C(CCN1CCN(c2ccccc2)CC1)c1ccc(Cl)cc1	33.1*	4.4	-34.4	17.1	-13.7
O=C(CN1CCN(S(=O)(=O)c2ccccc2F)CC1)N1CCc2ccccc2C1	.	-2.7	.	.	-20.9
COc1cc(/C=N/NC(=O)CCC(=O)Nc2ccc(Br)cc2)ccc1O	-0.1	0.7	-11.2	31.9*	-9.9
COc1ccc(/C=N/NC(=O)c2ccc(Br)cc2)c(OC)c1	0.5	-0.2	-28.4	33.1*	-19.5
COc1ccc(OCCCC(=O)Nc2nncs2)cc1	0.8	0.8	38.8*	4.2	-10.3
COc1ccc(-n2nc(C(N)=O)c(O)cc2=O)cc1	0.9	2.6	-5.2	32.1*	-3.2
COc1ccc(CCNC(=O)c2ccc(Cn3c(=O)c4ccccc4n(Cc4cccc(Cl)c4)c3=O)cc2)cc1OC	1.4	.	12.7	.	.
NC(=O)c1nsc(C(=O)N(CC(=O)NCc2ccco2)c2ccccc2F)c1N	-0.3	-3.1	32.6*	7.8	-3.8
CN(C(=O)CSc1nc(C2CCCC2)nc2c1c(=O)n(C)c(=O)n2C)c1ccccc1	-1.4	.	7.3	.	.
Cc1ccc(C)c(N(C)C(=O)CCNC(=O)Cn2cnc3ccccc3c2=O)c1	-0.7	.	4.6	.	.
Cc1cccc2cc(CN(Cc3cccs3)C3(c4nnnn4C4CCCC4)CCCC3)c(=O)[nH]c12	0.6	-2.4	7.1	77.5*	-5.1
O=C(NCC1CCCN(Cc2ccccc2F)C1)c1cccc(C(F)(F)F)c1 (configuration not stated)	1.5	-4.8	-15.1	31.5*	-9.8
Cc1ccc(OCCC(=O)OCC(=O)N2CCN(S(=O)(=O)c3ccc(C)cc3C)CC2)cc1	-0.3	1.8	17.4	-12.6	8.7
CN(C)c1ccc(O)c2c1CC1CC3[C@@H](N(C)C)C(=O)C(C(N)=O)C(=O)[C@]3(O)C(=O)C1C2=O (some centres not stated)	.	?	.	.	60.9*
COc1ccc(OC)c(NC(=O)c2cnc(N3CCCCC3)c3ccccc23)c1	0.6	.	8.1	.	.
CSc1ccc(S(=O)(=O)N2CCC(C(=O)Nc3ccc(C(N)=O)cc3)CC2)cc1	0.9	-5.0	-5.7	-22.0	-5.5
Cc1oc(-c2cccc(F)c2)nc1CN1CCCCC1CCn1cccn1 (configuration not stated)	1.3	-3.4	-21.4	45.2*	-7.0
OC(COc1cccc2ccccc12)CN1CCCC1 (configuration not stated)	0.4	-1.1	72.6*	-4.8	-10.5
CC1=C(C#N)C2(O)C(=O)c3ccccc3C2(O)N1 (configuration not stated)	1.8	-0.3	-7.0	-7.5	-3.9
CCOC(=O)C(=NO)C1=CSC2=NNC(C)(C)N12	.	-12.4	.	.	-13.0
CCCCOc1ccc2c(C)cc(=O)oc2c1OCCCC	1.3	-3.7	11.3	42.9*	-10.0
COC(=O)C1=CO[C@@H](C)[C@H]2CN3CCc4c([nH]c5ccccc45)[C@@H]3C[C@H]12	0.0	-7.0	-22.7	71.1*	-37.1
Cc1cc(C)nc(N2CCCC(C(=O)Nc3nnc(C(C)(C)C)s3)C2)n1 (configuration not stated)	-2.5	1.6	3.3	47.9*	-10.7
COc1cccc(NC(=O)Cn2c(=O)n(CCCCC(=O)NCc3ccc4c(c3)OCO4)c(=O)c3ccccc32)c1	1.0	.	-0.5	.	.
Cc1cccnc1C(NC(=O)C1CCN(Cc2ccc(Cl)cc2)CC1)c1ccc(F)cc1 (configuration not stated)	.	-3.6	.	.	-15.8
SMILES	D2 ag-1	D2 ag-2	D2 PAM-1	D2 antagonist	D2 PAM-2
COc1ccc(/C(N)=N/OC(=O)c2c(-c3ccccc3Cl)noc2C)cc1OC	-0.3	?	4.4	-16.2	56.5*
COc1ccc(C2c3c(n(C)c4ccccc34)C(=O)N2CC(=O)Nc2cccc(Cl)c2C)cc1 (configuration not stated)	1.4	.	3.2	.	.
COc1ccc(C(CCN2CCN(c3ccccc3)CC2)c2c(O)cc(OC)cc2OC)cc1 (configuration not stated)	0.9	0.4	-29.3	79.6*	-26.4
O=C(NC1=C(Nc2ccc(Cl)cc2)C(=O)c2ccccc2C1=O)c1ccccc1	-1.4	11.7	0.7	7.1	51.2*
CCCn1c(C(CO)Nc2nc(C)cs2)nc2ccccc21 (configuration not stated)	0.9	-2.4	2.7	10.3	-6.6
CCC(Sc1nc2c(sc3ccccc32)c(=O)n1CCCC(=O)NC1CCCC1)C(=O)Nc1cccc(OC)c1 (configuration not stated)	-1.5	.	-11.4	.	.
CC1(C)Cc2cccc(OCC(O)CNCc3ccccn3)c2O1 (configuration not stated)	0.0	-0.6	6.4	-0.5	-21.2
O=C(NCc1ccc(F)cc1)c1cc2sccc2n1Cc1ccc(F)cc1	1.0	.	31.2*	-4.8	.
O=S(=O)(NC(CO)Cc1ccccc1)c1cc(Cl)ccc1F (configuration not stated)	.	-1.2	.	.	-0.6
COc1ccc(OC)c(C(C)NC(=O)Cn2c(=O)cc(C)c3c(C)nn(-c4ccc(C)cc4)c32)c1 (configuration not stated)	-0.5	.	-7.4	.	.
c1ccc(-c2ccccc2OCCCCN2CCCCCC2)cc1	0.3	0.4	-41.0	147.6*	-8.1
CCC1CCCCN1C(=O)COc1ccc2c3c(c(=O)oc2c1)CCC3 (configuration not stated)	-0.6	-1.9	12.3	-0.6	-6.1
CCOC(=O)N1CCN(C(=O)COC(=O)c2ccc(Cl)nc2)CC1	.	0.8	.	.	-6.9
Cc1ccc(C)c(N2CCN(S(=O)(=O)c3ccc4[nH]c5c(c4c3)CCCCC5)CC2)c1	1.2	.	-0.8	.	.
Cc1cc(C)c(NC(=O)C2CCCN(C(=O)c3cnn(-c4ccccc4)c3-n3cccc3)C2)c(C)c1 (configuration not stated)	.	.	0.3	.	.
CCc1cccc(NC(=O)CN2Cc3ccccc3C2=O)c1	1.6	.	4.9	.	.
CSc1nc(C)cc(/C=C\c2ccccc2)c1C#N	-0.7	-4.5	41.4*	-8.1	-14.5
c1ccc2c(OCCCN3CCCCCC3)cccc2c1	-0.4	-2.4	-32.1	73.9*	-79.3
CC(=O)c1ccc(NC(=O)CNC2CCCCC2)cc1	1.1	-2.8	-2.8	8.8	-6.8
CCCc1cc(=O)[nH]c(SCC(=O)c2ccc3c(c2)NC(=O)CO3)n1	-0.1	-3.7	6.3	0.7	-3.9
CCOC(=O)C1(CCOc2ccccc2)CCN(Cc2ccncc2)CC1	-0.6	-6.9	-15.4	-3.5	-3.1
Cn1nnnc1SCC(=O)N1CCCc2ccccc21	-0.5	-3.2	-5.3	40.6*	-3.1
Cc1ccc(CN2CCCn3nc(C(=O)NCC(C)c4ccccc4)cc3C2=O)cc1 (configuration not stated)	1.4	.	8.8	.	.
CN(C)/C=C1\C=C2C(=O)c3ccccc3N2C1=O	95.5*	4.8	-6.6	18.1	3.7
NNc1ncnc2c1cnn2-c1ccccc1	0.0	-4.2	6.5	30.7*	-7.0
COc1ccc(CSc2nc(C)[nH]c2[N+](=O)[O-])cc1[N+](=O)[O-]	-1.2	-1.0	-7.0	-9.1	-2.8
